Compound activity as filed in PubChem.
ANO1 block – mouse TMEM16A channel inhibition, primary screen; normalized B-score (activity score, 25-100; higher = stronger inhibition) at 10 µM; HEK293 TMEM16A/YFP iodide influx fluorescence, ionomycin; hit rate 1.2% among 310,000;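 active = ratio plate-corrected score three or more library SD toward inhibition, starting fluorescence score within five deviations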;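 note: score derived from kinetic fluorescence span divided by baseline fluorescence per well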
CHT inh – human CHT choline transport inhibition; Q9GZV3; CHT-expressing cells, membrane potential dye, choline response; hits give low values; B-score at 10 µM; hit rate 0.86% among 310,000; AID 488975;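 active = B-score over 3 SD under the library average, and starting fluorescence ratio not unusually high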;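 note: choline stimulus applied at its EC90 after an EC20 pre-addition; B-score computed on integrated fluorescence ratio after choline addition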
Target sequence (Q9GZV3 whole entry, looked up): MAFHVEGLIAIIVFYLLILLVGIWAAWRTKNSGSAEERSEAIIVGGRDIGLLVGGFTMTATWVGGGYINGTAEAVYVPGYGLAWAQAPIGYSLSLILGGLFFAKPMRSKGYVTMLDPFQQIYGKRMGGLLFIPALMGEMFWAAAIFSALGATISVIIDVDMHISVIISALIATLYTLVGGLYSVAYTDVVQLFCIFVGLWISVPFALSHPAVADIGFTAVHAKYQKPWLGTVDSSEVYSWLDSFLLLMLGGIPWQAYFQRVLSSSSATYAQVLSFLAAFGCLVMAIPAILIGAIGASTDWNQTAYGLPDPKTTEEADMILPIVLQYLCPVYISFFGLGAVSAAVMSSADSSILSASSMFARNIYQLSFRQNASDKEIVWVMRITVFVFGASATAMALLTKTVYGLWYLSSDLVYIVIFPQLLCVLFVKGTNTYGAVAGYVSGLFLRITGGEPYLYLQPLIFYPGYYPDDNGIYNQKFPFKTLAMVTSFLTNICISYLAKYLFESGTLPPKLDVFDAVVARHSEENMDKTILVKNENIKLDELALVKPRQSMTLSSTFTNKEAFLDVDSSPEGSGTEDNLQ
TMEM16A act – activates or potentiates the mouse TMEM16A chloride channel. Q8BHY3. HEK293 TMEM16A/YFP-H148Q/I152L, iodide quench fluorescence; hits give low values. B-score at 10 µM. hit rate 0.3% among 340,000;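 active = fluorescence-ratio B-score plate-corrected deviation score at least 3 library SD below zero, with starting fluorescence score within 5 deviations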;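 note: channel opened by trigger with iodide after compound preincubation; score built on the fluorescence ratio of max minus min over baseline; more negative score means more quench and so TMEM16A activation or potentiation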
PKA-R2B activ – activates the human PKA-R2B holoenzyme complex | hit rate 0.079% among 340,000 | P22694+P31323 | PKA-R2B holoenzyme dissociation, Cy5-IP20 fluorescence polarization; R2B truncated from residue 108, S112A mutant; 0% DMSO only, 100% 113 µM cGMP | activation, % at 11.4 µM;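 active = activation above a cutoff set at the mean over all compounds plus 3 SD, cut at about 18% in these data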;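 note: higher means more holoenzyme dissociation and a rise in polarization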
PKA-R1A act – PKA-R1A complex activation; P00514+P68181; PKA-R1A dissociation, Cy5-IP20 fluorescence polarization; scaled: DMSO 0%, 113 µM cGMP 100%; activation, % at 11.4 µM; hit rate 0.083% among 340,000;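 active = percent activation above the mean of all tested compounds plus 3 SD, cut at about 19% in these data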;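 note: higher means more PKAc released from R1A so a rise in polarization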
CHT PAM – allosterically activates the human high affinity choline transporter; CHT-expressing cells, membrane potential dye, choline EC20; hits give high values; LV-AA mutant CHT in HEK293 cells; B-score at 10 µM; hit rate 0.49% among 310,000; AID 488977; Q9GZV3;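 active = initial fluorescence not abnormally high and integrated response B-score, plate-corrected, over 3 SD above library mean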
An asterisk follows results filed as active; i = inactive; x = no result shown. This is a sample that favours compounds with a hit; in the whole collection about 2.5% have one here.

SMILES	ANO1 block	CHT inh	TMEM16A act	PKA-R2B activ	PKA-R1A act	CHT PAM
C=CCn1c(SCC(=O)NCc2ccc3c(c2)OCO3)nc2scc(-c3ccc(F)cc3)c2c1=O	i	i	i	1	-5	i
COc1ccc(NC(=O)CSc2nnc(C)n2Cc2ccccc2)cc1	i	i	i	-8	-3	i
CCCCc1cc(=O)oc2cc(C)cc(O)c12	i	i	i	-3	-5	i
O=C(Nc1sc2c(c1C(=O)O)CCC2)c1ccccc1	i	i	i	-2	-3	i
CCN(CC)c1ccc(CNc2nc3ccccc3n2CCN2CCCCC2)cc1	100*	i	i	6	-7	i
O=C1Nc2ccc(S(=O)(=O)NCc3ccccn3)c3cccc1c23	x	x	i	-10	4	x
O=C(C[C@@H]1C/C=C\CCC(=O)OC[C@H](Cc2ccccc2)NC1=O)N[C@@H](CO)Cc1ccccc1	x	x	i	-3	-9	x
CCC1(CC)NC(=O)N(CC(=O)NC(=O)NCc2ccccc2)C1=O	i	i	i	2	-3	i
CCc1ccc(CN(C)C(=O)c2cc(COc3ccc(-n4cncn4)cc3)on2)cc1	i	i	i	1	7	i
CCN1CCN(c2ccc(NC(=O)CCc3c(C)nc4c(-c5ccc(F)cc5)c(C)nn4c3C)cc2)CC1	i	i	i	-2	6	i
COc1ccc(CCNC(=O)C(CCC(N)=O)NS(=O)(=O)c2ccc(Cl)cc2)cc1OC (centres undefined)	i	i	i	2	-11	i
O=C(Nc1ncc([N+](=O)[O-])s1)c1cccc([N+](=O)[O-])c1	100*	i	-4.6*	1	-4	i
COC(=O)c1ccccc1NC(=O)CSc1nnnn1C1CCCCC1	i	i	i	8	-1	i
Cc1ccccc1OCC(=O)OC(C)CN1CCN(C)CC1 (centres undefined)	i	i	i	-4	2	i
NS(=O)(=O)c1ccc(NC(=O)COC(=O)c2ncc(Cl)c(Cl)c2Cl)cc1	x	x	-5*	7	-5	x
COc1ccc(Cl)cc1C(=O)NNC(=S)NC(=O)c1cc(-c2ccc(Cl)cc2)nc2ccccc12	100*	i	i	1	-6	i
CCOc1ccccc1NC(=O)CN(c1ccc(OC)cc1OC)S(=O)(=O)c1ccccc1[N+](=O)[O-]	i	i	-5.2*	-9	-16	i
COc1ccc(OCCN2CCN(C(=O)c3ccc(OC)cc3)CC2)cc1	100*	i	i	-11	2	i
O=C(Nc1ccc(S(=O)(=O)Nc2nccs2)cc1)c1ccc(F)cc1	i	i	i	-7	1	i
COc1cccc(/C=C2/C(=O)NN(c3ccc(Br)cc3)C2=O)c1O	i	-6.9*	i	-12	-10	i
Cc1ccc(-n2cc(C(=O)c3cc(Cl)ccc3O)cc(C#N)c2=O)cc1	25*	i	i	-3	-3	i
O=C(O)C(Cc1ccccc1)N1C(=O)/C(=C/c2cccc3ccccc23)SC1=S (centres undefined)	100*	i	x	x	x	i
O=C(COc1ccc(Cl)cc1)Nc1nc(-c2cccs2)cs1	100*	i	i	7	-6	i
COc1ccccc1Cn1c(=O)oc2ccc(C)cc21	i	i	i	1	-4	i
CCOC(=O)C1(CCCCCCOc2ccc(Cl)cc2)CO1 (centres undefined)	25*	i	x	x	x	i
SMILES	ANO1 block	CHT inh	TMEM16A act	PKA-R2B activ	PKA-R1A act	CHT PAM
CCc1ccc(N2CC(C(=O)OCC(=O)N(CC)c3c(N)n(Cc4ccccc4)c(=O)[nH]c3=O)CC2=O)cc1 (centres undefined)	x	x	i	-5	8	x
CCOC(=O)C(CCCCCOc1ccc([N+](=O)[O-])cc1)C(=O)OCC	100*	i	i	-2	2	i
COc1ccc(NC(=O)COC(=O)c2c3c(nc4ccccc24)CCCC3)cc1	i	i	i	-4	2	i
CC(C)CC(=O)NC1(C(F)(F)F)C(=O)N(CC(C)C)C2=C1C(=O)CC(C)(C)C2 (centres undefined)	i	i	i	4	9	i
COc1cc(CN(C2CCCCC2C)S(=O)(=O)c2ccc(S(=O)(=O)NC3CC3)cc2)cc(OC)c1OC (centres undefined)	i	i	i	-8	-4	i
O=C(NCc1ccccc1)c1cccc(COc2ccc(Cl)cc2)c1	25*	i	i	13	5	i
CC1CCCN(C(=O)Cn2nnc(-c3ccc(N(C)C)cc3)n2)C1 (centres undefined)	i	i	i	0	6	i
COc1ccc(N2CCN(c3cc(C)nc4ccc(OC)cc34)CC2)cc1	i	i	i	-14	2	i
O=C(Nc1ccc2nc(-c3ccccc3)oc2c1)c1ccco1	i	i	-14*	1	-10	i
Cc1ccc(S(=O)(=O)CCOC(=O)CNC(=O)OCc2ccccc2)cc1	x	x	x	0	-4	x
COc1ccccc1NS(=O)(=O)c1cc(NC(=S)Nc2cc(C)cc(C)c2)ccc1Cl	i	i	-5.6*	-2	-3	i
c1nc(NCCN2CCOCC2)c2c3c(sc2n1)CCCCC3	x	x	i	0	-7	x
CCOC(=O)c1ccc2c(c1)N(CC#N)C(=O)C(C)(C)O2	25*	i	i	-8	-8	i
Clc1ccc(CSC2=NCCCN2)cc1Cl	i	i	i	0	-2	i
NS(=O)(=O)c1ccc(CNC(=O)Cn2nc(C(F)F)cc2C(F)F)cc1	x	x	-4.6*	-5	1	x
CCOCCCN(C)C1CCN(C(=O)c2oc3ccccc3c2NC(=O)COc2ccc(F)cc2)CC1	i	-7.2*	i	-7	-4	i
Cc1ccc(/C=C2\S/C(=N/S(=O)(=O)c3cccs3)NC2=O)cc1	25*	i	i	3	12	i
Cc1ccc(S(=O)(=O)Nc2cc(C(F)(F)F)ccc2N2CCOCC2)c(C)c1	i	i	-14*	-2	-4	i
